Measured values taken from PubChem BioAssay.

test: HepG2 cell viability effects, profiling panel, calcein-AM fluorescence, 48 h, basal (AID 1164); conditions: higher = more signal; note: test concentration not given here

SMILES | z-score
CO[C@H]1O[C@H](CO)[C@@H](OC(=O)Nc2ccc(C(F)(F)F)cc2)[C@H](OC(=O)Nc2ccc3c(c2)OCO3)[C@@H]1OC(=O)Nc1ccc2c(c1)OCO2 | -1.81
COCCOC(=O)N1C(=O)[C@@]2(c3cc(C#Cc4ccc(OC)cc4)ccc31)[C@H](c1ccc(O)cc1)N1[C@H](c3ccccc3)[C@H](c3ccccc3)OC(=O)[C@H]1[C@@H]2C(=O)N1CCc2cc(OC)c(OC)cc2C1 | -0.486
CCC(CC)C(O)C1C=CC2C(=O)NC(=O)C2N1Nc1ccccn1 (stereo not given) | 0.0063
CN1C(=O)C2C=CC(C(O)C3CC=CCC3)N(N(c3ccccc3)c3ccccc3)C2C1=O (stereo not given) | 0.125
COc1cc2c(cc1OC)CN(C(=O)[C@H]1[C@@H]3C(=O)O[C@@H](c4ccccc4)[C@@H](c4ccccc4)N3[C@@H](c3ccc(O)cc3)[C@]13C(=O)Nc1ccc(C#CCCO)cc13)CC2 | -0.162
CCN(CC)c1ccc(N2CC=CC34O[C@@H]5C=CCCOC(=O)C5[C@H]3C(=O)N(CCCCCCO)[C@@H]4C2=O)cc1 (stereo not given in full) | 0.239
Cc1ccc(S[C@]2(C(=O)O)CC(=O)N(C(C)C)[C@@H]2c2ccc(CO)cc2I)cc1 | 1.65
C=CCNC(=O)[C@H]1[C@@H]2C(=O)O[C@@H](c3ccccc3)[C@@H](c3ccccc3)N2[C@@H](c2ccccc2OCCO)[C@]12C(=O)Nc1ccc(C#CCCO)cc12 | -0.543
C=C(CC1([C@@H](NP(=O)(c2ccccc2)c2ccccc2)[C@H]2C[C@@H]2CCCC)CC1)c1ccccc1 | -0.721
O=C1C[C@@](C(=O)NCCN2CCOCC2)(c2ccc([N+](=O)[O-])cc2)[C@@H](c2ccc(CO)cc2)N1CC12CC3CC(CC(C3)C1)C2 | -3
CC(C)[Si](C#Cc1ccc(Oc2ccccc2)cc1)(O[Si](C#Cc1ccc(Oc2ccccc2)cc1)(C(C)C)C(C)C)C(C)C | -0.377
O=C(NCCO)C1=C[C@H](Oc2ccccc2I)[C@@H](O)[C@H](N(Cc2ccco2)C(=O)Cc2ccccc2)C1 | -0.902
COc1ccc(C#Cc2ccc3c(c2)[C@]2(C(=O)N3)[C@H](C(=O)Nc3nc4ccccc4s3)[C@H]3C(=O)O[C@H](c4ccccc4)[C@H](c4ccccc4)N3[C@@H]2c2ccc(O)cc2)cc1 | 0.949
C=CCOC(=O)[C@H]1[C@@H]2C(=O)O[C@@H](c3ccccc3)[C@@H](c3ccccc3)N2[C@@H](c2ccc(OCCOC(=O)[C@@H]3C[C@@H]4C(=O)N[C@@H](CCCCNC(C)=O)C(=O)N4[C@@H]3c3ccc(O)cc3)cc2)[C@]12C(=O)Nc1ccccc12 | -0.578
COC(=O)[C@H](Cc1ccccc1)N[C@@H](/C=C/C1CC1)[C@H](O)Cc1ccccc1 | -0.438
CC(C)N1C(=O)[C@@]2(Cc3ccccc31)c1ccccc1C(=O)N(Cc1ccccc1Cl)[C@H]2c1ccc(CO)cc1 | -0.921
COC(=O)c1c(CC[C@@H](CO)NC(=O)NCCn2cc(C3(O)CCCC3)nn2)oc(C(C)=O)c1C(=O)OC | 0.122
Cc1ccc(S[C@]2(C(=O)NCCCN(C)C)CC(=O)N(Cc3cc(C(F)(F)F)cc(C(F)(F)F)c3)[C@@H]2c2ccc(CO)cc2)cc1 | -0.767
CCOC(=O)C1=C[C@@H](C(C)(C)C)N(S(=O)(=O)c2ccc(C)cc2)[C@H]1c1ccc(F)cc1 | -1.71
COc1cc2c(cc1OC)CN(C(=O)[C@H]1[C@@H]3C(=O)O[C@@H](c4ccccc4)[C@@H](c4ccccc4)N3[C@@H](c3ccc(O)cc3)[C@]13C(=O)Nc1ccccc13)CC2 | 0.394
COC(=O)C(CC#Cc1ccc2c(c1)[C@]1(C(=O)N2)[C@H](c2ccc(OCCO)cc2)N2[C@H](c3ccccc3)[C@H](c3ccccc3)OC(=O)[C@H]2[C@@H]1C(=O)Nc1nc2ccccc2s1)C(=O)OC | 0.94
COCCOC(=O)N1C(=O)[C@@]2(c3cc(C#CCCO)ccc31)[C@H](C(=O)N1CCCCCCC1)[C@H]1C(=O)O[C@H](c3ccccc3)[C@H](c3ccccc3)N1[C@@H]2c1ccc(OCCO)cc1 | 0.155
C[N+](C)(C)CCCCCCNC(=O)[C@@H]1C[C@@H]2C(=O)N[C@@H](Cc3ccccc3)C(=O)N2[C@@H]1c1cccc(OCCO)c1 | 0.417
CC(=O)n1cc(C(O)C2C=CC3C(=O)N(c4ccccc4)C(=O)C3N2Nc2ccc([N+](=O)[O-])cc2)c2ccccc21 (stereo not given) | -0.439
COC(=O)[C@]1(CCC(=O)OC(C)(C)C)N=C(c2ccc(OCCCO)cc2)O[C@@H]1c1ccccc1CN=[N+]=[N-] | -3.03
